From PubChem BioAssay (EPA / NIEHS) come the findings set out here.

Several values for one entry are separate records, joined by “and”; a condition that tells them apart may be missing. Identical values can stand only once. Results filed as inconclusive are left out. A structure can be active in one record and inactive in another. Activity calls are given as the source filed them. How the source made its calls: active means hit-call score of the fitted dose curve at least 0.9, where 1 is the maximum; inconclusive means response in the unintended direction; inactive means score below 0.9.

Chain of Cellular tumor antigen p53 (Homo sapiens) (P04637 whole entry, looked up, the tested form may be a part): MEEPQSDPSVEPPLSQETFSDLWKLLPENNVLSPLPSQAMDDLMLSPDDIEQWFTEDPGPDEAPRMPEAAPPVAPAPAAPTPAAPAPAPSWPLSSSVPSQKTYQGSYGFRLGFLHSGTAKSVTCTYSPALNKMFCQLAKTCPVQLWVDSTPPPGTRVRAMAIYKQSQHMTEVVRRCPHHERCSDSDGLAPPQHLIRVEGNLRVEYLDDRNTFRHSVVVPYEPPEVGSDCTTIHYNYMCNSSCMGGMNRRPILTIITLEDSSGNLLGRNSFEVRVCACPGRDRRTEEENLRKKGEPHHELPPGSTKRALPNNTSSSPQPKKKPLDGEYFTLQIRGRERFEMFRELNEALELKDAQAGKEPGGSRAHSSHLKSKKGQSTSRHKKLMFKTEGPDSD

The target in the assay is Cellular tumor antigen p53 (Homo sapiens) (UniProt P04637). The assay can be described thus: TOX21_p53_BLA_p3_ratio: Tox21 HCT-116 p53 Agonism Beta-lactamase Assay, Ratio, Phase 3 (AID 2283596). From the text:
TOX21_p53_BLA_p3 is a cell-based, single-readout assay that uses HCT116, a human intestinal cell line, […] in a 1536-well plate.TOX21_p53_BLA_p3_ratio is an assay readout measuring reporter gene via receptor activity and designed using inducible reporter (beta lactamase induction) detected with GAL4 b-lactamase reporter gene. The signal is derived from the ratio of cleaved (ch2) to uncleaved (ch1) reporter gene substrate used as the measure of target activity.Data from the assay component TOX21_p53_BLA_p3_ratio was analyzed into 1 assay endpoint. This assay endpoint, TOX21_p53_BLA_p3_ratio, was analyzed in the positive analysis fitting direction relative to DMSO as the negative control and baseline of activity. Using a type of inducible reporter, gain-of-signal activity can be used to understand changes in the reporter gene as they relate to the gene TP53. Furthermore, this assay endpoint can be referred to as a primary readout, because this assay has produced multiple assay endpoints where this ratio serves a reporter gene function to understand target activity. To generalize the intended target to other relatable targets, this assay endpoint is annotated to the DNA binding intended target family, where the subfamily is tumor suppressor.
Thawing Method: Place 14 mL of pre-warmed thaw medium into a 15 mL of conical tub. Remove the vial of cells to be thawed from liquid nitrogen and thaw rapidly by placing at 37C in a water bath with gentle agitation for 1-2 minutes. Decontaminate the vial by wiping with 70% ethanol before opening in a biological safety cabinet. Transfer the vial contents drop-wise into 14 mL of thaw medium in a sterile 15-mL conical tub. Centrifuge cells at 900 rpm for 4 minutes and resuspend in thaw medium. Transfer contents to the T75 tissue culture flask containing Thaw Medium and place flask in a humidified 37C/5% CO2 incubator. Switch to growth medium at first passage.Propagation Method: Aspirate medium, rinse once in DPBS, add 0.25% Trypsin/EDTA and swirl to coat the cell evenly. Add an equal volume of Growth Medium to inactivate Trypsin after 2-3 minutes incubation at 37C. Centrifuge cells at 900 rpm for 4 minutes and resuspend in growth medium. Cell should be passage or fed at least twice a week.Assay Protocol: Harvest cells from culture in growth medium and resuspend in assay medium. 2.2 Dispense 4000 cells/5 uL/well into 1536-well black/clear bottom plates using a Multidrop dispenser. After the cells were incubated at 37C for 5 hours, 23 nL of compounds dissolved in DMSO were transferred to the assay plate by a PinTool resulting in a 217-fold dilution. Incubate the plates for 16 hours at 37C, 5% CO2. Add 1 uL of 6X LiveBLAzer FRET B/G (CCF4-AM) Substrate Mixture to each well using a BioRAPTR dispenser and incubate the plates at room temperature for 2 hours. Measure fluorescence intensity at 460 and 530 nm emission and 405 nm excitation by an Envision detector. Data is expressed as the ratio of 460nm/530nm emissions. Add 4 uL of Cell-titer Glo to each well using BioRAPTR and incubate the plates at room temperature for 2 hours. Measure fluorescence intensity by a VewLux plate reader.
As for `CC1CCC(C(C)(C)S)C(=O)C1` (stereo not given), the result was inactive.
Turning to `C=C(C)C(=O)OCCCCCCCCCCCC`, the outcome was inactive.
Still for that read-out and setting: next, `CC(=O)c1ccccc1O`: “inactive”.
On the same count and under the same terms, for `Cc1ccc(S(=O)(=O)N=C=O)cc1` the value was “inactive”.
With `C=C1C[C@H]2[C@@H]3C=C(C)C4=CC(=O)CC[C@]4(C)[C@H]3CC[C@]2(C)[C@@]1(OC(C)=O)C(C)=O`, the outcome was inactive.
Same read-out and setting: next, `CC=C(C)C=CC=C(C)C`: “inactive”; `CCCCOCC(C)O` (stereo not given): “inactive”; `C=C(C)[C@@H]1CC=C(C)CC1`: “inactive”.
As for `Oc1c(Cl)cc(Cl)c(Cl)c1Cl`, the AC50 was 17 µM (active) and 27.1 µM (active).
For `CCOC(=O)C1=NOC(c2ccccc2)(c2ccccc2)C1`, the outcome was inactive.
Take `COc1ccc(-c2coc3cc(O)cc(O)c3c2=O)cc1`: the outcome was inactive.
Same read-out and setting: next, `C=C(C)C(=O)OCCOC(=O)C(=C)C`: “inactive”; `C=C(C)C1CC=C(C)CC1` (stereo not given): “inactive”.
For the molecule `COc1cc(C)ccc1O`, the outcome was inactive.
On the same count and under the same terms, for `Oc1ccc(/C=C/c2cc(O)cc(O)c2)cc1` the value was “inactive”; for `CCCCCCCCCCCC(=O)OCC`, “inactive”.
The same measure, in the same setting: next, `O=C(C=Cc1ccccc1)OCCc1ccccc1`: “inactive”; `C=CC(=O)OCC(C)OCC(C)OCC(C)OC(=O)C=C` (stereo not given): “inactive”; `CC(=O)CC(=O)Nc1ccccc1C`: “inactive”.
With `CCCCCCCCCCCCCC(=O)OC(C)C`, the outcome was inactive.
`C=CCNCC=C`: the outcome was inactive and the AC50 is 84.2 µM (active).
Consider `O=C1CCCCCCCCCCC1`, for which the result was inactive.
The same measure, in the same setting: next, `C=CC(=O)OCCCCCCCCCC`: “inactive”; `O=C(O)c1cc(O)c2ccccc2c1O`: “inactive”; `CCCCOCCOC(=O)COc1ccc(Cl)cc1Cl`: “inactive”.
The same measure, in the same setting: next, `C=C(C)OC(C)=O`: “inactive”; `O=C(O)C1CCC(C(=O)O)CC1` (stereo not given): “inactive”; `CCCCOC(=O)C(C)CC` (stereo not given): “inactive”.
Still for that read-out and setting: next, `CC(C)(C)N`: “inactive”; `CC1(C)[C@@H]2CC[C@@]1(C)C(=O)C2`: “inactive”; `CCCCCCOc1ccc(N)cc1`: “inactive”.
With `CC(C)c1cccc(C(C)C)c1N`, the result was inactive.
Take `CCCCCCCCCCCCc1ccc(O)cc1`: the AC50 is 49.9 µM (active).
Turning to `CCCCCCC=O`, the outcome was inactive.
Same read-out and setting: next, `CC1C(C)(C)C2=C(C(=O)CCC2)C1(C)C` (stereo not given): “inactive”; `CCCSSCCC`: “inactive”; `CC(CC(C)C)=NO`: “inactive”.
Take `c1ccc2c(c1)[nH]c1ccccc12`: the outcome was inactive.
In the case of `CCC[Si](OC)(OC)OC`, the outcome was inactive.

As usually defined, the AC50 is the concentration giving half of the maximal activity seen.
